This is a sample that favours compounds with a hit; in the whole collection about 6.8% have one here.
Pf Dd2 growth: P. falciparum Dd2 growth inhibition | SYBR Green, 72 h; stronger effect = lower value | actives 2.3% (n = 94,000) | activity change, % at 10 µM | AID 1159554; in the data active = activity change below about -80%; inconclusive = no clear call, values can overlap the other calls
C diff growth: blocks growth of Clostridium difficile; Clostridium difficile clinical isolate growth, OD600, 24 h; stronger effect = lower value; AID 1259249; growth activity, negative = inhibition, % at 16 µg/mL (by protocol); actives 0.25% (n = 86,000);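 active = mean growth activity at or below -80% and every replicate also at or below -80%; inconclusive = mean at or below -80% but some replicate above -80%; inactive = mean growth activity above -80%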;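 note: 0% = DMSO wells and -100% = levofloxacin 16 µg/mL wells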
T cruzi growth-1: inhibitors of T. cruzi proliferation. T. cruzi beta-gal in NIH3T3, GalScreen luminescence, 90 h. inhibition, % at 8.34 µM. AID 624255. actives 5.9% (n = 77,000);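 active = mean inhibition above about 93%, with at least 55% of replicates each passing it, limit read from the data, passing the limit was not always enough; inconclusive = only one of those two conditions holds; inactive = neither condition holds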
T cruzi growth-2: inhibitors of T. cruzi proliferation; inhibition, % at 8.35 µM; shares compounds with T cruzi growth-1; actives 72% (n = 5,600); T. cruzi beta-gal in NIH3T3, GalScreen luminescence, 90 h; AID 651739;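 active = mean replicate inhibition above about 95% and at least 55% of replicates individually reaching it, limit read from the data; inconclusive = only one of the two criteria is met; inactive = neither criterion is met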
T cruzi growth-3: blocks T. cruzi growth in NIH3T3 host cells; actives 21% (n = 5,600); inhibition, % at 2.09 µM; shares compounds with T cruzi growth-1; T. cruzi beta-gal in NIH3T3, GalScreen luminescence, 90 h;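 active = mean inhibition above about 95%, with at least 55% of replicates also reaching it, limit read from the data; inconclusive = meets just one of the two conditions; inactive = meets neither condition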;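 note: plate controls were neutral control median for no effect and positive control median for full effect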
3T3 cytotox: NIH/3T3 (mouse) viability loss. shares compounds with T cruzi growth-1. NIH/3T3 viability, CellTiter-Glo ATP luminescence, 90 h. cytotoxicity (signal decrease), % at 8.35 µM. actives 14% (n = 5,600). AID 651742;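 active = mean signal decrease across replicates above about 35% based on untreated-well scatter, with enough replicates individually passing, limit read from the data; inconclusive = no rule stated though some were filed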;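 note: 0% = median of neutral control wells and 100% = median of positive control wells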
NIH3T3 tox 2: NIH/3T3 (mouse) viability loss. shares compounds with T cruzi growth-1. inhibition, % at 24.9 µM. NIH/3T3 viability, CellTiter-Glo ATP luminescence, 90 h. actives 56% (n = 5,600);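 active = mean loss of cell viability signal at or above a set limit, and enough replicates individually reaching it; inconclusive = meets only the mean limit or only the replicate share; inactive = meets neither condition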;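 note: 0% = median of neutral control wells and 100% = median of positive control wells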
The depositor's hits bear a star; ? = inconclusive; / = not tested or not shown.

SMILES	Pf Dd2 growth	C diff growth	T cruzi growth-1	T cruzi growth-2	T cruzi growth-3	3T3 cytotox	NIH3T3 tox 2
C[C@H]1CN([C@@H](C)CO)C(=O)c2cc(/C=C/c3ccccc3)cnc2O[C@@H]1CN(C)C(=O)C1CCC1	-70	-2	?	?	28	5	18
C[C@@H]1CN([C@H](C)CO)C(=O)c2cccc(NS(=O)(=O)c3cccs3)c2O[C@H]1CN(C)C(=O)Nc1ccc2c(c1)OCO2	-19	/	-102	/	/	/	/
O=S(=O)(N[C@@H]1CC[C@H](CCn2cc(-c3ccccc3F)nn2)O[C@@H]1CO)c1ccc(Cl)cc1	-58	-9	6	/	/	/	/
CCC(=O)N1C[C@H](C)[C@H](OC)CN(C)C(=O)c2ccc(NC(=O)NC(C)C)cc2OC[C@@H]1C	6	/	18	/	/	/	/
COc1ccc(NC(=O)Nc2ccc3c(c2)CC(=O)N([C@H](C)CO)C[C@@H](C)[C@H](CN(C)CC2CC2)O3)cc1	15	-1	20	/	/	/	/
COc1ccc2c3c([nH]c2c1)[C@@H](CO)N(C(=O)C1CCOCC1)CC31CCN(C)CC1	27	1	/	/	/	/	/
CCCN(C)C[C@H]1OCCCC[C@@H](C)Oc2ccc(NC(=O)c3ccccc3)cc2C(=O)N([C@H](C)CO)C[C@H]1C	-69	4	63	/	/	/	/
O=C(Nc1cc(F)ccc1F)N1CCCCN2[C@H](CO)[C@@H](c3ccc(-c4cncnc4)cc3)[C@@H]2C1	-14	7	112*	12	5	-13	-6
COc1ccc2c3c(n(C)c2c1)[C@@H](CO)NCC31CCN(C(=O)c2ccc(F)cc2)CC1	-10	18	/	/	/	/	/
C[C@H](CO)N1C[C@H](C)[C@H](CN(C)S(=O)(=O)c2ccc(Oc3ccccc3)cc2)OCc2cnnn2CCCC1=O	-7	-3	69	/	/	/	/
CO[C@H]1CN(C)C(=O)c2ccc(NS(=O)(=O)c3cn(C)cn3)cc2OC[C@@H](C)N(C)C[C@H]1C	35	/	-25	/	/	/	/
CCCNC(=O)Nc1ccc2c(c1)C(=O)N(C)C[C@H](OC)[C@@H](C)CN(Cc1ccncc1)[C@@H](C)CO2	-14	0	-13	/	/	/	/
O=C(Cc1ccccn1)N[C@H]1CC[C@H](CCNC(=O)c2cc(Cl)cc(Cl)c2)O[C@@H]1CO	7	/	-13	/	/	/	/
C[C@@H]1CCCCO[C@@H](CN(C)CC2CC2)[C@H](C)CN([C@@H](C)CO)C(=O)c2cc(NC(=O)Nc3ccc(F)cc3)ccc2O1	-23	6	103*	87	-45	-16	-21
CC(=O)N1CCCCN2[C@H](C1)[C@H](c1ccc(C#Cc3ccccc3F)cc1)[C@@H]2CO	18	-1	75	/	/	/	/
O=C(c1cnccn1)N1CC(=O)N2[C@@H](CO)[C@H](c3ccc(C#CC4CCCC4)cc3)[C@@H]2C1	16	-11	/	/	/	/	/
C[C@H](CO)N1C[C@H](C)[C@H](CN(C)C(=O)Nc2ccc3c(c2)OCO3)OCCCC[C@H](C)Oc2ccc(NC(=O)Nc3ccc(C(F)(F)F)cc3)cc2C1=O	-60	4	98*	101*	110*	-11	0
C/C=C/c1cnc2c(c1)C(=O)N([C@@H](C)CO)C[C@H](C)[C@@H](CN(C)S(=O)(=O)c1ccccc1F)O2	-62	-3	/	/	/	/	/
C[C@@H]1CN([C@H](C)CO)S(=O)(=O)c2ccc(-c3ccc(F)cc3)cc2O[C@H]1CN(C)C(=O)Nc1ccc(F)cc1	-45	/	114*	106*	47	38*	74*
Cc1ccc(S(=O)(=O)Nc2ccc3c(c2)C(=O)N([C@@H](C)CO)C[C@H](C)[C@@H](CN(C)Cc2ccc4c(c2)OCO4)OCCCC[C@@H](C)O3)cc1	-81*	-71	98*	102*	55	25	105*
CC(C)NC(=O)N(C)C[C@H]1Oc2ccc(NC(=O)CCN3CCOCC3)cc2CC(=O)N([C@@H](C)CO)C[C@H]1C	14	-2	/	/	/	/	/
COCC(=O)Nc1ccc2c(c1)C(=O)N(C)C[C@H](OC)[C@H](C)CN(Cc1cc(F)ccc1F)[C@H](C)CO2	-79	/	105*	1	11	2	?
C[C@@H]1CN([C@H](C)CO)C(=O)c2cc(NS(=O)(=O)c3cccs3)ccc2O[C@H]1CN(C)Cc1ccc(C(=O)Nc2ccccc2N)cc1	-46	/	92	/	/	/	/
C[C@H](CO)N1C[C@H](C)[C@@H](CN(C)S(=O)(=O)c2ccc(Cl)cc2)OCc2cn(nn2)CCCC1=O	1	/	-9	/	/	/	/
CC(C)C#Cc1ccc([C@@H]2[C@H](CO)N3CCCCN(S(=O)(=O)Cc4ccccc4)C[C@@H]23)cc1	-63	1	102*	104*	72	47*	105*
SMILES	Pf Dd2 growth	C diff growth	T cruzi growth-1	T cruzi growth-2	T cruzi growth-3	3T3 cytotox	NIH3T3 tox 2
COc1ccc(S(=O)(=O)Nc2ccc3c(c2)C(=O)N([C@H](C)CO)C[C@@H](C)[C@@H](CN(C)S(=O)(=O)c2cn(C)cn2)OCCCC[C@H](C)O3)cc1	20	3	-71	/	/	/	/
O=C(N[C@H]1CC[C@H](CC(=O)N2CCC(Cc3ccccc3)CC2)O[C@H]1CO)c1cnccn1	-10	-4	/	/	/	/	/
CCCC#Cc1ccc([C@H]2[C@@H](C#N)N(C(=O)CN3CCOCC3)[C@H]2CO)cc1	-14	1	98*	103*	84	18	?
C[C@@H]1CCCCO[C@@H](CN(C)C(=O)C2CCCCC2)[C@H](C)CN([C@H](C)CO)C(=O)c2cc(NS(=O)(=O)c3ccc(Cl)cc3)ccc2O1	-14	5	?	110*	88	-2	100*
C[C@@H]1CCCCO[C@@H](CN(C)S(=O)(=O)c2ccc(F)cc2)[C@H](C)CN([C@H](C)CO)C(=O)c2cc(NC(=O)CCCN(C)C)ccc2O1	-46	3	-11	/	/	/	/
N#C[C@@H]1[C@@H](c2ccc(C#Cc3ccccc3F)cc2)[C@@H](CO)N1C(=O)C1CCCCC1	-28	3	102*	109*	70	-9	80*
COCCNC(=O)C[C@@H]1CC[C@H]2[C@H](COc3ccc(NC(=O)Nc4ccccc4)cc3C(=O)N2C)O1	-6	-13	7	/	/	/	/
CN(C)C(=O)c1cccc(-c2ccc([C@H]3[C@H](CO)N4CCCCN(C(=O)C5CCC5)C[C@@H]34)cc2)c1	6	-11	102*	99*	?	10	11
O=S(=O)(c1ccccc1F)N1CC[C@@H]2[C@H]1c1cc(-c3ccccc3)ccc1N[C@@H]2CO	-51	32	87	/	/	/	/
C[C@@H]1CCCCO[C@H](CN(C)C(=O)c2ccccc2)[C@@H](C)CN([C@@H](C)CO)C(=O)c2cc(NC(=O)Nc3ccc(C(F)(F)F)cc3)ccc2O1	-92*	2	?	107*	110*	-5	-9
